# Source: PubChem BioAssay
# Target: Left-right determination factor 2 (Homo sapiens) (UniProt O00292)
# Test: small molecules binding LEFTY2 protein – biochemical, small-molecule microarray, 635 nm fluorescence scan, primary screen (AID 1110)
# Settings: higher = more signal
# Chain of Left-right determination factor 2 (Homo sapiens) (O00292 whole entry, looked up): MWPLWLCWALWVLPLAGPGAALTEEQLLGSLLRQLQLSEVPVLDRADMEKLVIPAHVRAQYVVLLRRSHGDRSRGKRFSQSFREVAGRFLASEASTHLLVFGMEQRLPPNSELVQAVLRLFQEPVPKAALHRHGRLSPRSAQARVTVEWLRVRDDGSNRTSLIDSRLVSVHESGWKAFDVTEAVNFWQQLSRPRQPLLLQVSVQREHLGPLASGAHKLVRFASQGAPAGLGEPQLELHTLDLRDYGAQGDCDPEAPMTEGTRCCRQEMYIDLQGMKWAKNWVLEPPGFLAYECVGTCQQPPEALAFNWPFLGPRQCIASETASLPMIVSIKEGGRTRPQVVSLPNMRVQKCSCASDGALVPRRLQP
row,Compound,composite z-score
1,C=CCNC(=O)[C@H]1[C@@H]2C(=O)O[C@@H](c3ccccc3)[C@@H](c3ccccc3)N2[C@@H](c2ccc(OCCO)cc2)[C@]12C(=O)N(C(=O)OCCOC)c1ccc(C#CC3(O)CCCCCC3)cc12,1.2
2,CCCCN1CC=CC23O[C@@H]4C=CCCOC(=O)C4[C@H]2C(=O)N(CCCO)[C@@H]3C1=O (stereo not given in full),-0.513
3,O=C(N1CCCCC1)[C@]1(CCS(=O)(=O)c2ccccc2)N=C(c2ccc(OCCCO)cc2)O[C@@H]1c1ccccc1,0.101
4,O=C1c2ccccc2[C@@]2(Cc3ccccc3N(Cc3ccccc3)C2=O)[C@H](c2ccc(CO)cc2)N1Cc1ccccc1C(F)(F)F,-1.3
5,CC(C)C(=C=CC[C@H](O)c1ccccc1OCCO)CCO,-0.378
6,C=CCC(OC(C)=O)[C@@H]1[C@@H](N(Cc2cc3ccccc3o2)C(=O)c2ccc(C)cc2)c2cc(OCCCO)ccc2N1C(=O)c1ccc(-c2ccccc2)cc1 (stereo not given in full),0.36
7,CC(C)(C)OC(=O)CC[C@@]1(C(=O)NCC(O)CO)N=C(c2ccc(OCCCO)cc2)O[C@@H]1c1ccccc1 (stereo not given in full),-0.452
8,CCOC(=O)C1=CC[C@@H](c2cccc(Cl)c2)N(S(=O)(=O)c2ccc(C)cc2)[C@H]1c1ccc(C#N)cc1,0.838
9,COC(=O)[C@@]1(Cc2ccc(OC)cc2)[C@H]2c3cc(C(=O)N(C)C)n(Cc4ccc(OC)c(OC)c4)c3C[C@H]2CN1C(=O)c1ccccc1,0.0549
10,OCCCc1cc[n+](Cc2cccc(OC(F)(F)F)c2)cc1,0.208
11,O=C1O[C@@H](c2ccccc2)[C@@H](c2ccccc2)N2[C@@H](c3ccc(O)cc3)[C@]3(C(=O)Nc4ccccc43)[C@@H](C(=O)N3CCCCCCC3)[C@H]12,0.695
12,COCCCNC(=O)[C@@]1(C)c2ccccc2C(=O)N(Cc2ccccc2)[C@H]1c1ccc(CO)cc1,-2.9
13,COc1ccc([Si](C)(C)[C@H]2[C@H](CCO)O[C@@]3(C(=O)N(Cc4ccccc4)c4ccc(N5C(=O)COc6ccccc65)cc43)[C@@H]2C)cc1,0.206
14,C=C(C)[C@@H]1CC=C(C(O)C2C=CC3C(=O)N(Cc4ccccc4)C(=O)C3N2n2cnnc2)CC1 (stereo not given in full),-0.485
15,C=C(CCCC)C(=O)CC[C@H](OC(=O)c1ccccc1-c1ccccc1C(=O)O)c1ccc(CO)o1,0.645
16,O=C1C2C=CC(C(O)C3CC=CCC3)N(n3cnnc3)C2C(=O)N1Cc1ccccc1 (stereo not given),-0.49
17,C=CCC(OC(C)=O)[C@@H]1[C@@H](N(Cc2cc3ccccc3o2)C(=O)c2ccc(-c3ccccc3)cc2)c2cc(OCCCO)ccc2N1C(=O)Cc1ccc2ccccc2c1 (stereo not given in full),-0.36
18,O=[N+]([O-])c1ccc(C[n+]2ccc(CCCO)cc2)o1,0.69
19,CC(c1ccccc1)C(O)C1C=CC2C(=O)N(Cc3ccccc3)C(=O)C2N1n1cnnc1 (stereo not given),0.202
20,O=C1C2C=CC(C(O)c3cccc4ccccc34)N(n3cnnc3)C2C(=O)N1Cc1ccccc1 (stereo not given),0.102
21,O=C1C2C=CC(C(O)c3ccc(B(O)O)cc3)N(Nc3ccc([N+](=O)[O-])cc3)C2C(=O)N1c1ccccc1 (stereo not given),0.528
22,COCCOC(=O)N1C(=O)[C@@]2(c3ccccc31)[C@H](c1ccc(O)cc1)N1[C@H](c3ccccc3)[C@H](c3ccccc3)OC(=O)[C@H]1[C@@H]2C(N)=O,-0.827
23,O=C1C2C=CC(C(O)CCc3ccccc3)N(Nc3ccccc3)C2C(=O)N1c1ccccc1 (stereo not given),-0.231
24,COc1ccc([Si](C)(C)[C@H]2[C@H](CC(=O)N3CCC[C@H]3CO)O[C@@]3(C(=O)N(c4ccccc4)c4ccccc43)[C@@H]2C)cc1,0.301
25,CCCNC(=O)[C@@]1(C)c2ccccc2C(=O)N(Cc2ccc(OC(F)(F)F)cc2)[C@H]1c1ccc(CO)cc1,-0.808
